Compound activity as filed in PubChem BioAssay.
The list is a sample of the results.
aSyn UTR act = Activators working through SNCA 5'UTR binding (MLPCN); activity score, % (tested at 7.5 µM), hits read low; hit rate 7.1% among 300,000; alpha-synuclein 5'UTR reporter, activators screen; in the data active means activity score below about -60%
Numbers without * were called inactive.

SMILES | aSyn UTR act
O=C(Nc1nnc(-c2ccncc2)s1)Nc1ccccc1F | -102*
CCOc1ccccc1C(=O)Nc1cccc(-c2ccc(N3CCOCC3)nn2)c1 | -127*
CCOC(=O)C1(CCCc2ccccc2)CCN(Cc2cnc(C)s2)CC1 | -63*
O=C(c1ccc(Cl)c([N+](=O)[O-])c1)N(c1ccccn1)c1ccccn1 | -98*
COc1ccc(NC(=S)N/N=C/c2ccc(F)cc2)cc1OC | -73*
Fc1ccc(Cn2cccc2C2=NC(c3ccccc3)CO2)cc1 (stereo not drawn) | -88*
CCCOc1cccc(C(=O)Nc2ccc3c(c2)OCCO3)c1 | -62*
CCc1ccc(NC(=O)c2nc(S(=O)(=O)Cc3ccccc3)ncc2Cl)cc1 | 91
O=C(N/N=C1\CCCc2ccccc21)c1cccc(Br)c1 | -93*
CC(=O)c1ccc(NC(=O)c2ccc([N+](=O)[O-])o2)cc1 | -355*
c1ccc2c(c1)Cc1cc3ccccc3nc1-2 | -102*
COC(=O)c1cc(-c2ccc(C)cc2)n[nH]1 | -106*
Cc1ccc(NC(=O)Nc2cnccn2)cc1 | -118*
c1ccc2c(c1)CCN(c1ncnc3c1[nH]c1ccccc13)C2 | -102*
O=C(NCc1ccco1)c1cc2c(s1)CCCCC2 | -218*
O=c1c(Cl)c(Nc2cccc(Cl)c2)cnn1-c1nc2ccccc2s1 | -78*
Oc1ccc(C=Nc2ccccc2-c2nc3ccccc3[nH]2)cc1 | -142*
C=C(C)CSc1nc2ncc(Cl)cc2[nH]1 | -74*
COc1cc(C2=NOC(C(=O)NCc3ccc(F)cc3)C2)cc(OC)c1OC (stereo not drawn) | 77
Cc1ccc(C(=O)Nc2cc3c(oc2=O)CCCC3=O)cc1 | -65*
CCN(CC)CCCNC(=O)c1ccc2c3n(nc2c1)-c1ccc(Cl)cc1CO3 | -246*
O=C(COC(=O)c1ccc2[nH]c3c(c2c1)CCCC3)Nc1ccccc1 | -64*
CCOC(=O)C1CCN(c2ncnc3c(C)csc23)CC1 | -69*
CN(C)CCCNC(=O)c1ccc(-c2nc(-c3ccc(Cl)cc3)cs2)cc1 | 118
C=CCOc1ccc(/C(O)=C2/C(=O)C(=O)N(CCCn3ccnc3)C2c2cccs2)cc1 (stereo not drawn) | -82*
SMILES | aSyn UTR act
COc1ccc(-c2nnc(SCc3nc4ccccc4c(=O)[nH]3)o2)cc1 | -70*
O=[n+]1c2c(n([O-])c3cc(F)c(N4CCCC4)cc31)CCCC2 | -77*
COc1ccc(Cc2nnc(-c3ccccc3)o2)cc1 | -94*
NC(=NCCc1ccccc1)NC(=O)c1cc(Cl)ccc1O | -108*
O=C(Nc1nncs1)c1ccc2c(c1)OCO2 | -83*
COc1ccc(/C=C(/C(=O)c2cccs2)N2C=CC=CC2=C(C#N)C#N)cc1 | -102*
COCCNC(=O)c1cc2c(s1)-c1ccc(Cl)cc1SC2 | -104*
COc1ccccc1/C=N/Nc1nncc2ccccc12 | -132*
COC(=O)c1ccc(N2CCC(C)CC2)c(N)c1 | -99*
O=C(Nc1cccc(-c2nc3ccccc3s2)c1)c1cc(-n2cnnc2)ccc1Cl | -85*
O=C(/C=C/Nc1cccc(F)c1)c1ccco1 | -264*
O=C(Nc1ccc(F)cc1)N1CCc2ccccc2C1 | -203*
CC(C)(C)SCCNC(=O)CSc1ccccc1 | -72*
CCc1nc2oc3ccccc3c(=O)c2c(=O)n1-c1ccc(C)cc1 | -139*
Cc1ccc(OC(=O)c2ccc(S(=O)(=O)N(C)C)cc2)c(-n2nc3ccccc3n2)c1 | -195*
COc1ccccc1NC(=S)NCc1ccccn1 | -80*
CCCC(=O)NC(c1ccccc1)c1ccc2cccnc2c1O (stereo not drawn) | 65
CCCCSc1nc2c(cnn2-c2ccccc2)c(=O)n1N | -119*
CCCCN(C(=O)NC(=O)Nc1cccc(C)c1C)S(C)(=O)=O | -92*
COc1ccc(-c2nsc3c(N4CCCCC4C)ncnc23)cc1 (stereo not drawn) | 90
COc1cccc(/C=N/Nc2cc(-n3nc(C)cc3-c3ccccc3)ncn2)c1O | 110
O=C(/C=C/c1ccc(Cl)cc1Cl)NC(=S)Nc1ccc(CN2CCOCC2)cc1 | -71*
COc1c(O)ccc(/C=N/NC(=O)c2ccc3c(c2)OCCO3)c1[N+](=O)[O-] | -110*
Cc1nn(-c2cc(C)c3ccccc3n2)c2c1CCC2 | -90*
CCC(=O)Nc1nc2ccccc2n1Cc1ccc(C)cc1 | 77
SMILES | aSyn UTR act
Nc1nnc(C(=O)c2ccccc2N)s1 | -123*
CSc1ccc2c(c1)C(N1CCN(C)CC1)Cc1ccc(F)cc1S2 (stereo not drawn) | 57
Nc1nc(-c2ccccc2)cc(-c2ccccc2O)n1 | -123*
CCN(CC)C(=O)c1ccc(-c2cccs2)s1 | -73*
N#C/C(=C\c1cccnc1)c1nc2c(s1)CCCC2 | -141*
O=c1[nH]nc(Cc2ccc3ccccc3n2)c2ccccc12 | -71*
COC(=O)c1c(-c2ccccc2)csc1NC1=NS(=O)(=O)c2ccccc21 | -121*
Cc1ccc(C)c(-c2nc3ccc(N)cc3[nH]2)c1 | -64*
COc1ccc(/C=N/Nc2cc(C)nc3ccc(OC)cc23)c(OC)c1 | 117
CN(c1ccc(C(=O)Nc2ccc3c(c2)OCO3)cc1)S(C)(=O)=O | -103*
COc1ccc(-n2nc3cc(C)c(N)c(Br)c3n2)cc1 | -89*
